“And” between values parts separate entries of the source, which are not always exact repeats. Identical values can stand only once. Inconclusive results are not listed. A structure can be active in one record and inactive in another. The source made the active and inactive calls. Unless noted, calls follow the shape of the dose curve; as a rule, active = well fitted curve in the direction sought with a large enough effect; inconclusive = small, poorly fitted or top-dose-only effect, or another doubt; inactive = no such curve, though single readings can be large; an effect the other way counts as inactive or inconclusive.

Assay [1] in a line: Validation screen for inhibitors of Lassa infection (AID 463096; calls by dose curve; also: % is scaled to controls: 0 for no effect and ±100 for the full control effect).
A short description of assay [2]: Inducers of the Endoplasmic Reticulum Stress Response (ERSR) in human glioma: Validation (AID 504836). Also: 0% is about no effect. Put shortly: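 ERSR induction read as luciferase luminescence (Bright-Glo, 10 min at room temperature) in stably transfected human U87-MG glioma cells exposed to compounds for 16 h, using GRP78 as sensor.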
Assay [3] can be described thus: qHTS for Inhibitors of the Functional Ribonucleoprotein Complex (vRNP) of Lassa (LASV) Arenavirus: LASV Primary Screen - GLuc reporter signal (AID 1347082; calls by dose curve; tested in HEK293 reporter line; also: % is scaled to controls: 0 for no effect and ±100 for the full control effect; nearly all actives have a fitted effect of over 60% in size). In general terms: In qHTS, concentration-response curves come from the screen itself.
Assay [4] in a line: qHTS for Inhibitors of the Functional Ribonucleoprotein Complex (vRNP) of Lassa (LASV) Arenavirus: Viability assay - alamar blue signal for LASV Primary Screen (AID 1347083; calls by dose curve; tested in HEK293 reporter line; also: % is scaled to controls: 0 for no effect and ±100 for the full control effect; nearly all actives have a fitted effect of over 80% in size).
A short description of assay [5]: qHTS for Inhibitors of the Functional Ribonucleoprotein Complex (vRNP) of Lymphocytic Choriomeningitis Arenaviruses (LCMV): Viability assay - alamar blue signal for LCMV Primary Screen (AID 1347085; calls by dose curve; tested in HEK293 reporter line; also: % is scaled to controls: 0 for no effect and ±100 for the full control effect; nearly all actives have a fitted effect of over 80% in size).
The target of assay [6] is Nucleoprotein (Lymphocytic choriomeningitis virus (strain Armstrong)) (UniProt P09992). Kind of assay: qHTS for Inhibitors of the Functional Ribonucleoprotein Complex (vRNP) of Lymphocytic Choriomeningitis Arenaviruses (LCMV): LCMV Primary Screen - GLuc reporter signal (AID 1347086; calls by dose curve; also: % is scaled to controls: 0 for no effect and ±100 for the full control effect; nearly all actives have a fitted effect of over 70% in size).
Nucleoprotein (Lymphocytic choriomeningitis virus (strain Armstrong)), sequence (P09992 whole entry, looked up): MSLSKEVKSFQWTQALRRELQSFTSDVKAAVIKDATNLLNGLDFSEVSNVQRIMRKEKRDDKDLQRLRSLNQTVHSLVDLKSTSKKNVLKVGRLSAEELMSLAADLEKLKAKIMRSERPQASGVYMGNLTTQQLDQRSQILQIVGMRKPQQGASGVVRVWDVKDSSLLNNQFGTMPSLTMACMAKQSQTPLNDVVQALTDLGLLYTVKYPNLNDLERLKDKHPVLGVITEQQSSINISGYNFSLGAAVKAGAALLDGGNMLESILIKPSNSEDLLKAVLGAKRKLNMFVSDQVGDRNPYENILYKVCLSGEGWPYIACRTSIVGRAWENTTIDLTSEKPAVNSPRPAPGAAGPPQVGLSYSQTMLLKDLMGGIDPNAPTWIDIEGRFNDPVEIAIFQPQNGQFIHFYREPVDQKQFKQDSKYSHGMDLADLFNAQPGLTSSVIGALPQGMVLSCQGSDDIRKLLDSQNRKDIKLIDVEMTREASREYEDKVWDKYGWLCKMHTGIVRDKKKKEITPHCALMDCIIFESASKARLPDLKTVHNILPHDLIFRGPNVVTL
A short description of assay [7]: Primary qHTS for Huh7 cytotoxicity: counterscreen for inhibitors of MERS-S pseudotyped particle cell entry (AID 1479147; calls by dose curve; also: % is scaled to controls: 0 for no effect and ±100 for the full control effect). The conditions noted are these: outcome: dose series up to 57.1 µM unless noted.
A short description of assay [8]: Primary qHTS for inhibitors of MERS-S pseudo-typed particle cell entry (AID 1479149; calls by dose curve; also: % is scaled to controls: 0 for no effect and ±100 for the full control effect; nearly all actives have a fitted effect of over 60% in size).
Assay [9] can be described thus: Primary qHTS for Vero E6 cytotoxicity: counterscreen for inhibitors of SARS-S pseudo-typed particle cell entry (AID 1479150; calls by dose curve). The conditions noted are these: outcome: dose series up to 57.1 µM unless noted.
Assay [10] is described as follows: Cytotoxicity counterscreen for inhibitors of SARS-CoV-2 cell entry (AID 1645845; calls by dose curve; also: nearly all actives have a fitted effect of over 50% in size). Put shortly: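 ATP-content luminescence (ATPLite 1step, 15 min RT) read after 48 h compound exposure of Expi293F cells stably expressing human ACE2; normalized to cells-only wells and media-only wells.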
In general terms: The purpose of a counterscreen is to sort out artefacts and off-target activity.

Assay [11] can be described thus: Stat Signaling Pathway (AID 446; active = well fitted curve in either direction with a large enough effect, not every such curve was filed as active;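 also: ME-180 cervical cancer cells given 40 pM IL-6 alongside compound; SIE-controlled beta-lactamase reporter measured as 460/530 nm FRET emission ratio; % is scaled to controls: 0 for no effect and ±100 for the full control effect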). In outline:
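Compound effects on IL-6-induced STAT reporter activity were measured in ME-180 cells. After overnight culture, cells were co-treated with 40 pM IL-6 for 5 hrs before beta-lactamase substrate loading at room temperature.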

For assay [12], the target named is Glucocorticoid receptor (Homo sapiens) (UniProt P04150). Kind of assay: GR-GFP Redistribution (AID 450;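 active = compounds whose dose series gives a full or clear partial fitted curve of increased nuclear translocation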; also: potency is read from the fitted curve at half-maximal effect). Particulars: U2OS GR-GFP nuclear translocation, laser cytometry, 2 h.
Glucocorticoid receptor (Homo sapiens), sequence (P04150 whole entry, looked up): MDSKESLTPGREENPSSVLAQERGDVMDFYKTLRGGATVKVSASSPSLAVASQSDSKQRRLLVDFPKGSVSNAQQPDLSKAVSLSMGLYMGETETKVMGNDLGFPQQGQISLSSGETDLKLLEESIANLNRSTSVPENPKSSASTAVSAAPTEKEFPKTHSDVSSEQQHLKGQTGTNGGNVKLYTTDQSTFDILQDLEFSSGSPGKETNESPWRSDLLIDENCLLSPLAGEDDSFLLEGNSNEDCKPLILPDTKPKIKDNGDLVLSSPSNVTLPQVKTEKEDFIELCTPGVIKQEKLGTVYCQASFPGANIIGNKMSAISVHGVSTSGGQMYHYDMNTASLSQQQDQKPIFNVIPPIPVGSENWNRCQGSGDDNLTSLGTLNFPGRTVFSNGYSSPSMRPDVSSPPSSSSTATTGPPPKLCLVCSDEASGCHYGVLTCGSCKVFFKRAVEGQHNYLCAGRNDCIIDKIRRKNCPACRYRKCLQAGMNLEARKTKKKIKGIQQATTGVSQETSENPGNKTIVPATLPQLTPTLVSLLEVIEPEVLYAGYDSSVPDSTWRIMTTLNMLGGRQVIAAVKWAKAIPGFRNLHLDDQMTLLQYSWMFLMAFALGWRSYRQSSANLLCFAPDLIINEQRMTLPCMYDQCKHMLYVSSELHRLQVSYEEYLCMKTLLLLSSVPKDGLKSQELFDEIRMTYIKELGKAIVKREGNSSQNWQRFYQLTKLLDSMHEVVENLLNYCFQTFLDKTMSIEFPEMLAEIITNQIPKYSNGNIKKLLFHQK
For assay [13], the target named is Cytochrome P450 3A4 (Homo sapiens) (UniProt P08684). The assay is described as follows: qHTS Assay for Activators of Cytochrome P450 3A4 (AID 885). Also: nearly all actives have a fitted effect of over 65% in size. Put shortly:
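CYP3A4 activity: Luciferin-PPXE O-dealkylation, 25uM substrate, 200mM KPO4, RT throughout. Read-out is luciferase luminescence; higher values reflect activation.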

Assay [14] can be described thus: Confirmation and Secondary Assay for Modulators of Hemoglobin Beta Chain Splicing at IVS2 705 locus (AID 930).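 Also: HeLa cells stably expressing the EGFP-705 splicing reporter; GFP fluorescence per well restored by corrected splicing of the IVS2-705 intron in EGFP; % of control where 0% means no effect.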 In outline: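 Secondary splice-site specificity test uses HeLa expressing CMV-driven EGFP interrupted by IVS2-705; cells were treated 2 days at 37C with 500 nM antisense PNA as positive control.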
Assay [15] can be described thus: qHTS Assay for Lipid Storage Modulators (AID 1519; calls by dose curve). The conditions noted are these: Drosophila S3 cells, BODIPY lipid droplet/cell ratio, laser cytometry, cells loaded with oleic acid; for activity change, negative = inhibition: at 57.5 µM (top of the series). In outline:
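Cells seeded at 5,000 per well were treated with compounds over a concentration series and loaded with oleic acid (400 uM, as added). Lipid droplet fluorescence (488 nm excitation, 500-530 nm channel) was read by laser-scanning cytometry and normalized to 20 uM Triacsin C.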

For assay [16], the target named is Rap guanine nucleotide exchange factor 3 (Homo sapiens) (UniProt O95398). Kind of assay: Confirmatory qHTS for agonist of cAMP-regulated guanine nucleotide exchange factor 3 (EPAC1) (AID 1645881).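 Also: EPAC1 catalysed release of BODIPY-GDP from Rap1B seen as fluorescence loss; 100% = effect of cAMP agonist control; nearly all actives have a fitted effect of over 75% in size.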
Rap guanine nucleotide exchange factor 3 (Homo sapiens), sequence (O95398 whole entry, looked up): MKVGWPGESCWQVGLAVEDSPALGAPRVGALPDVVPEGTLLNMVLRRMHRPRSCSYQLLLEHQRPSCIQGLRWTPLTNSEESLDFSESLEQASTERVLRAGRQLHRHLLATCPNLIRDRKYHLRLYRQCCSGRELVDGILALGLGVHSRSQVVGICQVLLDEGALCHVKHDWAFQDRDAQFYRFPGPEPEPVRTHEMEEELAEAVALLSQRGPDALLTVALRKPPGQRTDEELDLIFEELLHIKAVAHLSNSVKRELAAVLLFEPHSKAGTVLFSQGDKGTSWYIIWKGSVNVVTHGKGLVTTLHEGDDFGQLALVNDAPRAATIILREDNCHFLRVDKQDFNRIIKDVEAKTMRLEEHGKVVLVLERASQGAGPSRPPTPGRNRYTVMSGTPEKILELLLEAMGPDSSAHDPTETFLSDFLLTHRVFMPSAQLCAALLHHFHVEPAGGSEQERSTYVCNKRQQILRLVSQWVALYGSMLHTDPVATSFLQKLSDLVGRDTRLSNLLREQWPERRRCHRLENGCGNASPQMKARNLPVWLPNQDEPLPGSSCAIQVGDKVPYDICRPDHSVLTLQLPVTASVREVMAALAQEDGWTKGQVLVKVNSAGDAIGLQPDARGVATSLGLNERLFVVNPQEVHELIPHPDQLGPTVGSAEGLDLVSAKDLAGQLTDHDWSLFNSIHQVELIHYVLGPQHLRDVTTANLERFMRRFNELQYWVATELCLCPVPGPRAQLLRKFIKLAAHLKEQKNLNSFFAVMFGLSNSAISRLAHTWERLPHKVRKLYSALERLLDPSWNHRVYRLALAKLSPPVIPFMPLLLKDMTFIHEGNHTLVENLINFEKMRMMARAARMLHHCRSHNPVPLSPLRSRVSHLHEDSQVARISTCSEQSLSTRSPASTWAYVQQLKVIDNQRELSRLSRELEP
The target in assay [17] is Rap guanine nucleotide exchange factor 4 (Homo sapiens) (UniProt Q8WZA2). The assay is described as follows: Confirmatory qHTS for agonist of cAMP-regulated guanine nucleotide exchange factor 4 (EPAC2) (AID 1645884).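 Also: nucleotide exchange releases bodipy-GDP from Rap1 and this lowers its fluorescence; % is scaled to controls: 0 for no effect and ±100 for the full control effect; nearly all actives have a fitted effect of over 65% in size.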
Rap guanine nucleotide exchange factor 4 (Homo sapiens), sequence (Q8WZA2 whole entry, looked up): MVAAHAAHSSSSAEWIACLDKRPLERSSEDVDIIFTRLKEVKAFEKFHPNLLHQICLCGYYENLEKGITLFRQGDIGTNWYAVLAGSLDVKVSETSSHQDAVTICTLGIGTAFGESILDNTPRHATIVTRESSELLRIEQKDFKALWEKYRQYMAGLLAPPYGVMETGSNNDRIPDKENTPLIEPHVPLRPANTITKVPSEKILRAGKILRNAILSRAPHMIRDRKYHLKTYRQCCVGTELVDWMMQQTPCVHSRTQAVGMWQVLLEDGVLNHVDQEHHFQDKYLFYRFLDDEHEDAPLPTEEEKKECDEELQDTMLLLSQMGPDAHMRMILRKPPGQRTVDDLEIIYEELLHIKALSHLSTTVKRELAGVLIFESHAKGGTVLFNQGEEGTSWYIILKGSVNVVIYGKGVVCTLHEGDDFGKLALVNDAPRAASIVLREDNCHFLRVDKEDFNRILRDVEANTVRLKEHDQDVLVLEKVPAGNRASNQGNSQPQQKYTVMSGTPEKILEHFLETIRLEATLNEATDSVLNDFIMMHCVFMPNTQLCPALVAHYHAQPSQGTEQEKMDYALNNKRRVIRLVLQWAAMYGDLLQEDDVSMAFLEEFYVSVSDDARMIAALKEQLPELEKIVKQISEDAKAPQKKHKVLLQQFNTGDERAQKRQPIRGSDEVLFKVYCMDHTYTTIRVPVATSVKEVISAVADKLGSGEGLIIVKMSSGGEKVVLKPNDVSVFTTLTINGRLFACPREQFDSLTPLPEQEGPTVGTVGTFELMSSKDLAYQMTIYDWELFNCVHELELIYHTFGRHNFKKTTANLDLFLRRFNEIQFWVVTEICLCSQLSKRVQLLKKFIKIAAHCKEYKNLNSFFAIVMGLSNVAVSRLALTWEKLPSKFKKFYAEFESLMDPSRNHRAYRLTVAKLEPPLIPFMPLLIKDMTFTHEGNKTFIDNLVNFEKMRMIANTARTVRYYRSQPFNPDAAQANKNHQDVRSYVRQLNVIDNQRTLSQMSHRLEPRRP
The target is the same in assay [18]. Kind of assay: Confirmatory qHTS for antagonist of cAMP-regulated guanine nucleotide exchange factor 4 (EPAC2) (AID 1645885). Also: potency is read from the fitted curve at half-maximal effect; nearly all actives have a fitted effect of over 25% in size.
In assay [19] the target is Rap guanine nucleotide exchange factor 3 (Homo sapiens) (UniProt O95398). The assay is described as follows: Counterscreen qHTS for antagonist of cAMP-regulated guanine nucleotide exchange factor 3 (EPAC1) (AID 1645888).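 Also: fluorescence loss as bound BODIPY-GDP is released from Rap1B; % of control where 0% means no effect.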 Put shortly: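 Rap1B-BODIPY-GDP 250 nM + GDP 50 uM; cpds 7-pt, final 9.74 nM–152 uM (activator mode) or from 7.32 nM upwards (inhibitor mode); RT; FI 480/540 nm at 5 and 30 min, then ± cAMP, reread.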

The target of assay [20] is Alpha-galactosidase (Coffea arabica) (UniProt Q42656). The assay is described as follows: Counterscreen for Glucocerebrosidase Inhibitors: qHTS Assay for Coffee Bean alpha-Galactosidase at pH 4.5 (AID 957).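 Also: plate controls were enzyme alone for no effect and no enzyme for full effect.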 In outline:
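Enzyme is added first (2 nM final), then compounds titrated from 0.7 nM to 77 uM, then 80 uM 4-methylumbelliferyl alpha-D-galactopyranoside; after 20 min at room temperature a pH 10 NaOH/glycine stop precedes fluorescence reading at 365/440 nm.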

Assay [21] has the same target. The assay is described as follows: Counterscreen for Glucocerebrosidase Inhibitors: qHTS Assay for Coffee Bean alpha-Galactosidase at pH 5.9 (AID 998).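 Also: plate controls were uninhibited enzyme for no effect and no-enzyme basal signal for full effect.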 In outline: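 Fluorogenic 4-MU substrate hydrolysis, 80 uM substrate and 2 nM coffee bean alpha-galactosidase, pH 5.9 citrate buffer, 20 min at room temperature, then NaOH/glycine stop. Titration 0.7 nM–77 uM, normalized to no-enzyme and enzyme controls, AC50 via Hill equation.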

Assay [22] in a line: Confirmatory qHTS for VERO E6 Cytotoxicity Assay: Counterscreen for SARS-CoV-2 CPE Assay (AID 1508605; calls by dose curve; also: % is scaled to controls: 0 for no effect and ±100 for the full control effect; nearly all actives have a fitted effect of over 60% in size).
Assay [23] has as its target Cytochrome P450 3A4 (Homo sapiens) (UniProt P08684). The assay is described as follows: qHTS Assay for Inhibitors and Substrates of Cytochrome P450 3A4 (AID 884). Also: nearly all actives have a fitted effect of over 50% in size. Also: potency is read from the fitted curve at half-maximal effect. In outline: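 Luminescent readout of luciferin produced by CYP3A4 (20 nM) dealkylation of Luciferin-PPXE, 25 uM (its KM). NADPH-driven reaction ran 60 min at RT after 10 min compound preincubation; data scaled to 57 uM ketoconazole as 100% inhibition.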

Assay [24] addresses Ubiquitin carboxyl-terminal hydrolase 1 (Homo sapiens) (UniProt O94782). Kind of assay: Inhibitors of USP1/UAF1: Pilot qHTS (AID 504865).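 Also: rhodamine fluorescence freed from ubiquitin-rhodamine substrate followed over time; top concentration of the series differs between compounds; % is scaled to controls: 0 for no effect and ±100 for the full control effect; nearly all actives have a fitted effect of over 35% in size.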 In outline: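 Deubiquitinase activity followed as kinetic rhodamine fluorescence release from 150 nM Ub-Rho. 1 nM USP1/UAF1 with compound, after 15 min room-temperature preincubation, in HEPES pH 7.8 buffer containing TCEP, EDTA, BSA and Tween-20.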

Assay [25] is described as follows: Primary qHTS for small molecule stabilizers of the endoplasmic reticulum resident proteome: Secreted ER Calcium Modulated Protein (SERCaMP) assay (AID 1508630). Also: % is scaled to controls: 0 for no effect and ±100 for the full control effect. In outline:
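The SH-SY5Y reporter protocol was run at 3 concentrations up to 38.3 uM (primary) or 11 concentrations (follow-up): 16 h compound, 100 nM thapsigargin for 4 h, then extracellular luciferase luminescence.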

The nature of assay [26]: Counterscreen qHTS for small molecule stabilizers of the endoplasmic reticulum resident proteome: GLuc-NoTag assay (AID 1508627).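 Also: SH-SY5Y cells given compound then 100 nM thapsigargin to empty ER calcium; 0% = thapsigargin alone and -100% = DMSO vehicle control.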 In outline:
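Counterscreen line: SH-SY5Y-GLuc-NoTag cells, treated with compound 19 hr before a 4 hr, 100 nM thapsigargin calcium depletion. Secreted Gaussia luciferase in the medium was measured by luminescence after coelenterazine was added (0.07x final), with cells unlysed.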

The nature of assay [27]: Cell Viability qHTS for small molecule stabilizers of the endoplasmic reticulum resident proteome (AID 1508629). Particulars: cell viability counter-screen, 100 nM thapsigargin for final 4 h.
The nature of assay [28]: Confirmatory qHTS for activators (rescue) of SARS-CoV-2 Cytopathic Effect (CPE) (AID 1508606; calls by dose curve; also: potency is read from the fitted curve at half-maximal effect; nearly all actives have a fitted effect of over 70% in size).
Setting [29] is: measured here: cell count channel max response.
Where [30] appears, read: measured here: lipid channel max response.

Cytochrome P450 3A4 (Homo sapiens), sequence (P08684 whole entry, looked up): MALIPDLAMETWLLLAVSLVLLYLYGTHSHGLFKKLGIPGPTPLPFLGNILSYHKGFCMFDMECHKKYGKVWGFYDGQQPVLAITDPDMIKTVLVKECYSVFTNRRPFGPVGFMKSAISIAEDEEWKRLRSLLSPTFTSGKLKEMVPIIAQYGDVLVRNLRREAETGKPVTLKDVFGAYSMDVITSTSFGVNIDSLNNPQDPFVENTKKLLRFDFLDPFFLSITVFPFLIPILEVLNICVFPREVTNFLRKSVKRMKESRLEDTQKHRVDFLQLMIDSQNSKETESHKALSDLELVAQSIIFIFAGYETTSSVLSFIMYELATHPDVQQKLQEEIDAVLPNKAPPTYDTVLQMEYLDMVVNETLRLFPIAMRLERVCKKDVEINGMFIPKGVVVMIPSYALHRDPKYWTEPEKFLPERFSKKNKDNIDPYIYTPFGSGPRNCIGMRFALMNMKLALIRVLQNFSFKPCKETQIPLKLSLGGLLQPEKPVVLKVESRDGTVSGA
Ubiquitin carboxyl-terminal hydrolase 1 (Homo sapiens), sequence (O94782 whole entry, looked up): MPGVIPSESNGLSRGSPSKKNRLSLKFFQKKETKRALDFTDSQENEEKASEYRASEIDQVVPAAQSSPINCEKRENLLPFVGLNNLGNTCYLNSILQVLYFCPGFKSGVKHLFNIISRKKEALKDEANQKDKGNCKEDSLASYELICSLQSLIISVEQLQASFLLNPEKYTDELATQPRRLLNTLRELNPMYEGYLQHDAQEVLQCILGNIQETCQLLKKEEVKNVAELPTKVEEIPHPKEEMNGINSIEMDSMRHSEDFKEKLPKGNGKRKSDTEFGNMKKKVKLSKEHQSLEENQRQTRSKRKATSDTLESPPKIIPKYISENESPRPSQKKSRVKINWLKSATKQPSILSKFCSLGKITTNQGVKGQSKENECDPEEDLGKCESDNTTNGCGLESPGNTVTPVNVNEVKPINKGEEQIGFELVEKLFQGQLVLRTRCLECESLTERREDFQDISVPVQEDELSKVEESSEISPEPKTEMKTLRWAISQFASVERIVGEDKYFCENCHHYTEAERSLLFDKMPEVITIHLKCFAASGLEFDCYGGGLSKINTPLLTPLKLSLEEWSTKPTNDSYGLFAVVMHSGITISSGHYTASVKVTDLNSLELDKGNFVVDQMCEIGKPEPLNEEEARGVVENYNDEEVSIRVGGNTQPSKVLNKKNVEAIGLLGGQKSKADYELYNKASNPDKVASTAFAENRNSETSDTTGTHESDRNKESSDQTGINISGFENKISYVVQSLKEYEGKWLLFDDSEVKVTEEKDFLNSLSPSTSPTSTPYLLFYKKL
Alpha-galactosidase (Coffea arabica), sequence (Q42656 whole entry, looked up): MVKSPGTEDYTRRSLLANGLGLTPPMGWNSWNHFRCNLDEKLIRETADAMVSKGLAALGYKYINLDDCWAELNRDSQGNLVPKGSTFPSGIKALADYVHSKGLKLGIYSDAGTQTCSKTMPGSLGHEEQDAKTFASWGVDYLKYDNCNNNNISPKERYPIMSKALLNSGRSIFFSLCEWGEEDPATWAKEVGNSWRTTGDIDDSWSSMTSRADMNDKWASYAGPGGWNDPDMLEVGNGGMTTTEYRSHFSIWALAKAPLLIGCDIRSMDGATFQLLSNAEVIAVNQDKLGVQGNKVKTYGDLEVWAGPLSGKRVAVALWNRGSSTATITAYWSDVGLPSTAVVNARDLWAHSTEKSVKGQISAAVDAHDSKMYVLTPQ

On to `CN(C)CCC(c1ccc(Br)cc1)c1ccccn1` (configuration not stated), for which the Potency result in [1], in assay [3], in assay [4], in assay [5], in assay [6] and in assay [8] was “inactive” each time. The Potency entry in [10] was “inactive”. Also, the call in assay [2], in assay [7] and in assay [9] was inactive.

In the case of `Clc1ccc(COC(Cn2ccnc2)c2ccc(Cl)cc2Cl)c(Cl)c1` (configuration not stated), the molecule was classed as inactive in assay [11], in assay [14], in assay [16], in [17] and in assay [19]. Besides, the Potency in [12] was > 20.6 µM (inactive); in assay [18], 49.4 µM (active) and 21.3 µM (active). In addition, the Potency result in assay [13], in assay [3], in assay [4], in assay [5], in [6] and in [10] was “inactive” each time. Further, the activity change, negative = inhibition in [15] is 3.93% (inactive). Besides, the max response was -9.24% in assay [15] (setting [29]) and -3.69% in [15] (setting [30]).

On to `CN(C)CCCN1c2ccccc2CCc2ccccc21`, for which the call in [20], in [21], in assay [7] and in assay [9] was inactive. The Potency entry in [3], in assay [4], in assay [5], in [6] and in assay [22] was “inactive” in each case.

`C/C=C1/CN2CC[C@]34C(=C(C=O)[C@H]1C[C@@H]23)Nc1ccccc14`: the Potency entry in [23], in [24], in [3], in assay [4], in assay [5] and in assay [6] was “inactive” throughout. For the same molecule, the activity change, negative = inhibition in [15] was -2.11% (inactive). The figures for the max response in [15] (setting [29]) and in [15] (setting [30]) were 7.61% and 5.28%, respectively.

`CCN1C[C@]2(C)CC[C@H](OC)[C@@]34[C@H]1C1(OCO[C@@]15C[C@H](OC)C1C[C@]3(O)C5[C@H]1OC)[C@@H](O)[C@H]24`: the Potency entry in assay [3], in assay [4], in [5], in assay [6] and in [25] was “inactive” throughout.

As to `C=CC1CN2CCC1CC2C(O)c1ccnc2ccccc12` (configuration not stated), the Potency in assay [23] is 25.1 µM (active) and inactive. In addition, the Potency result in assay [13], in [24], in [3], in [4], in assay [5] and in [6] was “inactive” each time. Moreover, the result in [14] was inactive. In assay [15], the activity change, negative = inhibition was 8.66% (inactive). The results for the max response in assay [15] (setting [29]) and in assay [15] (setting [30]) were 10.9% and 22.1%, respectively.

As to `CC(C)(O)C1OC2CCC3(C)C(O)(CCC4Cc5c([nH]c6ccccc56)C43C)C2=CC1=O` (configuration not stated), the Potency entry in assay [3], in assay [4], in assay [5], in [6] and in assay [26] was “inactive” each time. Also, the max response in assay [27] was 28.4% (inactive).

As to `Cc1ccc(C(=O)Nc2cccc(C(F)(F)F)c2)cc1Nc1nc(-c2cccnc2)nc2c1cnn2C`, the Potency entry in assay [3], in [4], in assay [5], in assay [6] and in assay [10] was “inactive” each time. For the same molecule, in assay [28], the Potency is 1.41 µM (active).

As to `COC(=O)C1=CO[C@@H](C)[C@@H]2CN3CC[C@]4(C(=O)Nc5c4ccc(OC)c5OC)[C@H]3C[C@H]12`, the Potency entry in assay [3], in assay [4], in [5], in assay [6] and in assay [25] was “inactive” throughout.

The values are drawn from PubChem BioAssay (NCATS).
